Our source for the z-score values is PubChem BioAssay AID1508600 (Functional Genomics Laboratory (NCATS/FGL), 2020).

Out of some 53,000 sequences screened, about 3,700 (7%) were called active.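 How the source made its calls: active means gene knockdowns whose robust z-score for IL-1 alpha signal is at least 2 or at most -2, so actives lie on both sides; inactive means the rest.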 The sample as a whole holds a higher share of actives than the screen did.

This test is described as follows: Components of the Cytosolic LPS Sensing Pathway: Gene Identification via Genome-wide siRNA Screen. As to conditions: RAW264.7 macrophages, IL-1a HTRF, actives lie on both sides, screened at 100 nM (by protocol), cells primed 5 h with Pam3CSK4 first. From the text: Non-canonical inflammasome activation by cytosolic LPS is a critical component of the host response to Gram-negative bacterial infection, however we lack a comprehensive understanding of the cellular processes that control this pathway. Here we describe a genome-wide siRNA screen to identify genes regulating the mouse macrophage IL-1 alpha response to cytosolic LPS.
RAW264.7 cells were maintained in complete DMEM media, comprising DMEM with 4.5 g/L glucose, 10% FBS (Gemini Bio-Products, West Sacramento, CA), 2 mM Glutamine (Lonza) and 20 mM HEPES (Lonza), hereafter complete DMEM.
The RNAi screen was conducted in 384-well format using the Ambion Silencer Mouse Genome siRNA Library (#4391425), which consists of three unique, nonoverlapping, nonpooled siRNAs for each of 17,000 gene targets. siRNA reagents ([…]) were stamped into 384-well white flat-bottom microplates (Corning, 3570) using a Velocity11 VPrep liquid handling system (Agilent) integrated into a BioCel robotic platform (Agilent) in columns 1-22, leaving columns 23-24 empty for negative (Ambion, Negative control #1) and positive (mouse Casp4) controls, respectively. The median value of each plate's negative control column was used to normalize sample wells, and the positive control was used to assess transfection efficiency and assay performance.
Lipofectamine RNAiMAX Transfection Reagent ([…]; Invitrogen) was added in […] serum-free, antibiotic-free media to plate wells using a Thermo Scientific Matrix WellMate and Microplate Stacker. Plates were incubated for 45 min at room temperature to allow for the sufficient formation of siRNA-lipid complexes. Cells were seeded at a density of 1x10^4 cells per well in 20 microL media containing 20% (vol/vol) FBS without antibiotics. The final concentration of siRNA in each well was 100 nM. Cells were cultured for 48h at 37 degrees C in 5% CO2 before addition of […] of TLR ligand Pam3CSK4 for 5 hours. The medium was then removed, replaced with […] growth media and cell were transfected with […] of LipidA and TransIT-TKO (Mirus) for 24 hour. At the end of the LipidA treatment, […] of supernatant was transferred to a 384 Greiner Bio-one non-binding low volume plate and […] of IL-1a HTRF reagent (Cisbio, 62MIL1APEH) was added and incubated at room temperature overnight. The plates were read on an EnVision plate reader (PerkinElmer). Cell viability was measured by adding 20ul Cell Titer Glo to the original plate and running a luminescence read on the EnVision. The quantified IL-1a signal for each siRNA gene-targeted well was divided by the median of the negative control wells and multiplied by 100 to achieve a negative control normalized value for each well/siRNA. This normalized value was then used to generate a robust z-score by first taking the log of each value and then by subtracting the median and dividing by the […].
GCCUGAUGUUGUUUCCAAATT against Lias: the z-score was 2.67 (active).
Under GCGACUAGUAGUGCAUGAATT against Wdr13 stands -0.434 (inactive).
In the case of GGAGACCCACUACAUGACUTT against H2-M2 it was -0.982 (inactive); in that of GGCCAGUGAGCAGCAUUAUTT against Krt222, 0.787 (inactive).
In the case of “GGCAAGCACACAAUGAUGCTT against Plin5” it was -0.0222 (inactive); in that of GGACACUGUACUCAAACCUTT against Cntnap5b, -2.86 (active).
In the case of GCAAGAAGUAUUUUCAGUATT against Galnt4, the z-score is 1.34 (inactive).
Under GGACUUUAUUGAAAAUCUGTT against Zfp365 stands 0.593 (inactive); under GUCUUGCGUGACAACAUCCTT against H4c14, 0.718 (inactive).
In the case of GGAUCAGGAGCUGUUUGGATT against Adamtsl4 it was 1.05 (inactive); in that of GGGUUUGGUCUCAUAUAAATT against Samd7, -0.618 (inactive); in that of GGACUGAGAGGGAUGGUAATT against A530016L24Rik, 0.293 (inactive).
Under GGUACUUUCCUUUCGAUGCTT against Skint10 stands -0.524 (inactive).
Regarding GGAAGCAUGCAAUGAUAUUTT against 4933431E20Rik, the z-score is -2.31 (active).
As for CCAAAUGCUUAUCUCUACATT against Dock6, the z-score is 0.00388 (inactive).
In the case of GCCAGAAUGGACUUGAGAATT against Vmn1r227 it was -1.21 (inactive); in that of GCACAUGCAUGGCUCUAAGTT against Hinfp, 0.779 (inactive).
Take CGAGGAGUUGGAUUUCAGGTT against Dnmbp: the z-score is -0.713 (inactive).
In the case of GGACAAGAUAGGAGGAGACTT against Abhd16a it was -0.776 (inactive); in that of GGCAGUUAACACUUAAUGATT against Foxp2, 0.609 (inactive); in that of GGUGGGAAGAGGAAUACACTT against Iffo1, 4.73 (active).
In the case of GGUCCGGUCUCAGACUUCATT against Ift27 it was 1.16 (inactive); in that of GCGUGUAUACCAGCCUUACTT against Egfl7, 0.0437 (inactive).
In the case of GAAAAAUCAUGAAGCCAUATT against Olfr203, the z-score is -0.0109 (inactive).
Under GCGAGAAUUCUCUUCCAAUTT against Gsx2 stands 2.33 (active); under CGGUUGUCUUCCUCUUAGUTT against Fzd5, -0.52 (inactive).
As for CCACCUAUCAGGAUUCAACTT against Sf3b6, the z-score is -3.37 (active).
In the case of GGGCAGAUCCUAAUAAGCATT against Irs3 it was -1.21 (inactive); in that of GGCCUUGAUGGUGAAGAUGTT against Vstm4, -1.79 (inactive).
Under GGUUAUCCAGAGAGAAGGATT against Asxl2 stands 0.399 (inactive).
For GGCCAUCCAGAAUUACAUGTT against Vash2, the z-score is 1.08 (inactive).
Turning to GGACAUCAAGUUCUUGCCATT against Hspa5, the z-score was -0.478 (inactive).
Under GGUUCCAUGUUCAGAAUUUTT against Alg9 stands 2.04 (active); under GGAUGAAAUUGUGUUAUCUTT against Snrk, -0.371 (inactive); under GGAAGUGCUACUUUCUGGGTT against Tmem178, 1.74 (inactive).
Under GCUCUGUUGGAAAGGUUUATT against Exosc6 stands 0.0305 (inactive).
In the case of GGCCGUUAUUAAAUUCAUATT against Twsg1 it was -0.609 (inactive); in that of CCUCGAGUGGUUGGAUAAGTT against Vps25, -2 (active); in that of GGUAUUAGUAUGUAUCUUCTT against Olfr135, 0.305 (inactive).
GCCGACUCAUGGUUUAGAATT against Tmem18: the z-score is -0.0972 (inactive).
Under GGACUAGCGGACAUGGAUCTT against Ndc80 stands 1.02 (inactive); under UCCUUGCUGUCCUAACCAUTT against Gpr119, 1.64 (inactive); under GGUUGGACGUGGUGAAGAATT against Chtf18, -2.24 (active).
In the case of GUUCUCAAGUAUCCCAGGCTT against 1110006O24Rik it was -0.661 (inactive); in that of CCUGCCUAGAUGUUUCAGCTT against Ifna13, -0.196 (inactive).
Under GGAUACAAUCAUCGCCAUCTT against Olfr101 stands 1.3 (inactive); under GCCUUUGAGGUUAUGAUCATT against Klk7, -1.09 (inactive).
As to CGCAACAGAUAGUAAAUAUTT against Ufsp2, the z-score is -1.21 (inactive).
In the case of GCCGAUUCAAUACUGUGACTT against Rnf149 it was -0.649 (inactive).
Under CGACCAGCUUCUAGUGCUUTT against Pcdha8 stands -0.431 (inactive).
In the case of GGAUAUGCUCAGAGGUUUUTT against Pex11g it was 2.2 (active).
Turning to CCAAAGAUGCUCCUCACCUTT against Olfr197, the z-score is -0.158 (inactive).
Under GGCAAACAAAUGGUUUGUUTT against Zfp324 stands -0.544 (inactive); under GCCUGUUCUAGGUGACCUATT against Chd3, 0.236 (inactive).
In the case of GUGGAAAUUAAUCUGGGUUTT against Tmem191c it was 0.394 (inactive); in that of GGAGGUUUUCCGAAGUAUUTT against Pnpt1, 1.2 (inactive); in that of GGACAUUGCAUUGCUCAUGTT against Sec1, -0.526 (inactive).
Regarding GGCUACUUCUGUACUAGGATT against Gclc, the z-score is -1.05 (inactive).
In the case of GGGUACAAAGGCUGUAGUUTT against Sec61a1 it was -2.42 (active); in that of GGUAUUCCUCUAGAUCAGATT against Dysf, 0.627 (inactive).
In the case of GGCAUGAAACCUCCAAAGCTT against 1520401A03Rik it was 0.643 (inactive); in that of GGUAAGGAAAACAAAUAUGTT against En1, 2.13 (active).
In the case of CGUGGACUUUAAGGAGCUGTT against Gdf7 it was -0.299 (inactive); in that of GCUAUUAAUAUCCUGGUCCTT against Slc7a2, -0.543 (inactive).
For CCCAUGGGCAGAUGAAAGCTT against Olfr1441, the z-score was -0.482 (inactive).
In the case of GCUUUCCUAGACAAUCUAUTT against Arhgap19 it was 0.0654 (inactive).
Under GGAACGAGAAUCGGAGAUGTT against Mapk8ip3 stands 2.92 (active); under GGGUGUGUUGGAUACCUAUTT against Adig, 2.03 (active); under GGAUAUCACUUGCUAUUCCTT against Abraxas2, -0.406 (inactive).
Under CCUUGGGACAAGCAUAUAUTT against Psg25 stands 0.901 (inactive).
Regarding GGAUCAUCCAAGUGUUCCGTT against Olfr555, the z-score was 1.51 (inactive).
Consider GGCAGGCAGAAAGCUUUGUTT against Olfr1054, for which the z-score was 1.8 (inactive).
Under GGAUGAAAAUCUCUGUCCUTT against Trpa1 stands 0.604 (inactive); under GGUGCUGGAGAAGAACAUGTT against Map2k3, 1.51 (inactive); under GGGAUCAAAGAUCAGUUAATT against Pih1d2, -0.98 (inactive).
Under GGUAUUCGAAGCAUACAAUTT against Pdha2 stands 3.47 (active); under GGUGUGAUGGAGUUCUUAUTT against Ndufs1, -0.94 (inactive).
In the case of CGGAUAUUUACGAACUUACTT against Pitpnb, the z-score is 1.24 (inactive).
For GGUAGUUGUGCCAGAAAAATT against Garre1, the z-score was 0.0675 (inactive).
With GGUUUGGUGUCAGAUGUCATT against Olfr1182, the z-score was -2.32 (active).
Consider GACAGUGAAGGCUUGCCAUTT against 1700019M22Rik, for which the z-score was -0.45 (inactive).
Under CCUGGUUAAAGGUUAUCCATT against Commd7 stands -3.9e-05 (inactive); under CCUUAUCUAUAACUCUGCUTT against Tirap, -0.772 (inactive).
As to “AUGCCUAUACAAUUCUGUGTT against Olfr1167”, the z-score is 0.0339 (inactive).
Under GGUAAAAUCACUUCAGAUCTT against Phb stands 2.23 (active); under GUAUUGUCAUCAUCAUUUCTT against Olfr910, 0.115 (inactive).
Under CGGACUAUCUCUAUGAAGATT against Tas2r108 stands -0.587 (inactive); under GGAGGAUGAGGAUUUUGAUTT against Spsb3, 2.16 (active).
In the case of CCCAAAACUUCGUUUGUGUTT against Vezf1 it was -0.973 (inactive).
GGCUGUAGUUGGCUAACACTT against Slc25a28: the z-score is -0.103 (inactive).
In the case of GGAAAGAGAACAUAAAAGATT against Pla2g4a it was -0.995 (inactive); in that of “GGGAGCUGUUAACCUCAUCTT against Mthfr”, 3.34 (active); in that of GGACUUGAAGAUGUACCAGTT against Il12a, 0.427 (inactive).
Take GGCUAAAGAGUCCUCGGUGTT against Serpina5: the z-score was 0.594 (inactive).
Under CCCACAGCUCUGACAUUUUTT against Fbxo6 stands -0.315 (inactive); under GGUCUUACCAACAGAACCCTT against Rad51ap1, 1 (inactive); under GGCAAAUUAGCUAGUAUCATT against Rai2, -2.2 (active).
In the case of CCCAAGUGGUAAGAUUGGUTT against Rps3 it was 0.123 (inactive).
For the sequence GGAGUCCUAAAGAGUUCUATT against Slc11a1, the z-score is 0.723 (inactive).
Turning to GCAUCCUGAGUCCGUAUCCTT against Rbm11, the z-score was 1.37 (inactive).
In the case of CCUGAAGGGUCUGGCAAAATT against Zfp804a, the z-score was 0.66 (inactive).
For the sequence GCUAUGUGGGAAGUUUCAUTT against Tmem263, the z-score was 0.924 (inactive).
In the case of GGCGAAAACGGUAAAGCCUTT against H1f4 it was 0.448 (inactive); in that of GGUCAACUCUAAGAUGCUGTT against 9930012K11Rik, 1.35 (inactive); in that of GGACCAGAAAUACAUUUUCTT against Arhgef2, -0.288 (inactive).
In the case of GGAGUGUUGGGAGCAGGAATT against Tnni1 it was 2.71 (active).
Under GGGUAUCAACCACUUUUUUTT against Serping1 stands 2 (inactive); under GGCUGGACAGGAUUAUCCATT against Tmem185b, -0.904 (inactive).
